Bioassay records from PubChem BioAssay.
G9a block – G9a (human) methyltransferase inhibition | G9a H3K9 monomethylation, AlphaScreen, 2 h | Potency, µM (titrated, usually from 102 µM), actives largely listed as inhibitors | 8.8% of 350,000 active | AID 504332; note: nearly all actives have a fitted effect of over 75% in size
Target sequence (Q96KQ7 913-1193 limits assumed): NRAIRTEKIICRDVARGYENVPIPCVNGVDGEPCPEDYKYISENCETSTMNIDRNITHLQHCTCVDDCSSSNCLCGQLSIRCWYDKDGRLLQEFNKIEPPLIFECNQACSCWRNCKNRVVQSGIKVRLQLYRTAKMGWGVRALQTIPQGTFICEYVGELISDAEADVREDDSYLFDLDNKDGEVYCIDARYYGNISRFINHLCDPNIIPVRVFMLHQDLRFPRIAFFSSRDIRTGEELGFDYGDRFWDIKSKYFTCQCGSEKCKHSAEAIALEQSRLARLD
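Using a bead-based AlphaScreen, monomethylated H3K9 product from 2 h room-temperature reactions (G9a 20 nM, peptide 500 nM, SAM 20 uM) was detected with 0.5 ug/mL rabbit anti-H3K9me1 antibody.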
BAZ2B inh – inhibitors of human BAZ2B bromodomain. AlphaScreen BAZ2B-H3K14Ac peptide displacement. Potency, µM (highest dose often 114 µM), most hits filed as inhibitors. 4.4% of 360,000 active. AID 504333; note: nearly all actives have a fitted effect of over 60% in size
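AlphaScreen luminescence quantifies BAZ2B engagement of H3K14Ac peptide; the protein and biotinylated peptide are both at 50 nM final, buffer PBS pH 7.4 with 0.01% Tween-20, all steps at room temperature.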
JMJD2A Tudor – inhibitors of human JMJD2A Tudor domain; O75164; AlphaScreen JMJD2A-Tudor / H3K4me3 peptide binding; Potency, µM (titrated, usually from 114 µM), usual class: inhibitors; 4.4% of 390,000 active; AID 504339; note: nearly all actives have a fitted effect of over 50% in size
HP1b chromo inh – HP1-beta chromodomain-methylated histone interaction inhibition. Potency, µM (highest dose often 114 µM), most hits filed as inhibitors. AID 540317. AlphaScreen HP1-beta / biotin-H3K9me3 peptide binding. P83916. 0.56% of 390,000 active; note: nearly all actives have a fitted effect of over 70% in size
Target sequence (P83916 whole entry, looked up): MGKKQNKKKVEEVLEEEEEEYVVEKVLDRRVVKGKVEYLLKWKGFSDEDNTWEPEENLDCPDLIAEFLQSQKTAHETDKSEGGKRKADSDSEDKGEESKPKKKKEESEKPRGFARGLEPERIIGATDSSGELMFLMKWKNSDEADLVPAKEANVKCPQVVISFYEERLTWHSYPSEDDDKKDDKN
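Compound inhibition of the preformed complex between 50 nM HP1-beta and 50 nM biotinylated H3K9me3 peptide was read by AlphaScreen. Buffer was PBS pH 7.4 with 0.01% Tween-20. Incubations ran 30 min at room temperature, with 10 ug/mL donor/acceptor beads.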
L3MBTL1 block – L3MBTL1 (human) inhibition. Q9Y468. AlphaScreen L3MBTL1–H3K9me1 peptide binding. Potency, µM (top dose mostly 57.1 µM), usual class: inhibitors. 0.66% of 230,000 active; note: nearly all actives have a fitted effect of over 60% in size
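AlphaScreen assay: L3MBTL1 (50 nM final) was preincubated 30 min at room temperature with biotinylated H3(1-15)K9me1 peptide (75 nM final), then 30 min with library compounds; streptavidin donor and nickel chelate acceptor beads (10 ug/mL final) added, 30 min dark.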
Hits are given with their value; – = inactive; ? = inconclusive; · = not tested or not shown; [ ] = dose if it differs, or a comment. In the library only some 11% were active in any assay of this set; here they are far more common. Calls come from the whole dose curve; as a rule, active = well fitted inhibition curve with a large enough effect; inconclusive = small, poorly fitted or top-dose-only effect; inactive = no such curve, though single readings can be large or run the other way.

SMILES	G9a block	BAZ2B inh	JMJD2A Tudor	HP1b chromo inh	L3MBTL1 block
O=C(O)C1CC(=O)N(c2ccc3c(c2)OCCO3)C1 (stereo unspecified)	–	?	3.2µM	?	·
CN1CCC(NC(=O)Nc2ccc(Br)cc2)CC1	·	–	–	–	–
Cc1cccc(N2CCN(C(=O)CCS(=O)(=O)c3ccc4c(c3)CC(=O)N4C)CC2C)c1 (stereo unspecified)	?	–	–	–	·
Cc1ccc2nc(-c3cccc(NC(=O)c4cccc5c(Cl)cccc45)c3)oc2c1	–	–	–	–	·
COc1ccc(OCc2ccc(/C=N\NC(=O)c3sccc3C)o2)cc1	40µM	–	–	–	·
Cc1cc(C)c2sc(N(CCN(C)C)C(=O)CCS(=O)(=O)c3ccccc3)nc2c1	39.8µM	–	?	–	·
Cc1sc2ncn(CC(=O)N(C)C3CCCCC3)c(=O)c2c1C	40µM	–	–	–	–
N#Cc1nc(-c2ccc(OCc3ccccc3)cc2)oc1NCCCn1ccnc1	?	17.8µM	28.2µM	44.7µM	?
COc1ccccc1CNC(=O)C1CCC(CNS(=O)(=O)c2ccc3c(c2)CCCC(=O)N3)CC1 (stereo unspecified)	–	–	–	–	·
O=C(c1ccccc1Oc1ccc([N+](=O)[O-])cc1)N1CCOCC1	–	–	–	–	·
Cc1cc(C(F)F)n2nc(C(=O)Nc3sc4c(c3C(N)=O)CCC4)nc2n1	40µM	–	–	–	–
Cc1ccc(N2C(=O)[C@@H]3C(c4cccnc4)=NO[C@@H]3C2=O)c(C)c1	?	–	–	–	–
Cc1ccc(C(=O)N/C(=C/c2ccco2)C(=O)NCc2ccco2)cc1	45µM	–	–	–	·
c1ccc(CC2CCN(C3=Nc4cccc5cccc3c45)CC2)cc1	?	50.1µM	22.4µM	?	–
CC1=Nc2ccc(C)cc2/C1=C/c1c(N)n2c(S(=O)(=O)C(C)C)nsc2nc1=O	50µM	–	–	–	–
O=C(O)[C@@H](O)[C@@H](O)[C@@H](O)[C@@H](O)C(=O)O (tested in a mixture with another compound)	–[21.5 µM]	·	·	·	·
Cc1cccnc1N(C(=O)Nc1cccc(Cl)c1)C1=NCC(C)(C)S1	?	–	–	–	–
CCNC(=S)N/N=C/c1ccc(F)cc1	–	–	·	·	–
CC(=O)Nc1ccn(C2OC(C(COC(C)=O)NC(=O)C(CCCCNC(=O)OCc3ccccc3)NC(=O)OC(C)(C)C)C(OC(C)=O)C2OC(C)=O)c(=O)n1 (stereo unspecified)	·	·	–	–	·
COc1ccc(C(=O)N2CCN(Cc3ccccc3C(F)(F)F)CC2)cc1	20µM	?	25µM	?	–
NC(=S)NNc1cccc2cccnc12	18µM	25µM	10µM	–	?
COc1cc(CN(C)Cc2ccccc2)cc(OC)c1O	8.9µM	–	–	–	·
O=C(NCc1ccccc1Cl)c1ccc2c(c1)N(Cc1ccccc1)C(=O)c1ccccc1S2	–	–	–	–	·
COc1ccc(-c2nc3nc(C)cc(N4CCN(c5cccc(C(F)(F)F)c5)CC4)n3n2)cc1	–	–	–	–	·
CN(c1nnc(NC(=O)Nc2ccc(Br)cc2)s1)C1CCCCC1	?	–	–	–	·
SMILES	G9a block	BAZ2B inh	JMJD2A Tudor	HP1b chromo inh	L3MBTL1 block
CCN(CC)c1ccc(C2C(C(=O)OCCOC(C)C)=C(C)NC3=C2C(=O)CCC3)cc1 (stereo unspecified)	10µM	50.1µM	?	–	–
CS(=O)(=O)c1ccc2nc(NC(=O)C3CC3)sc2c1	·	·	–	–	·
Cc1cc(C)n(-c2nc3ccccc3nc2Nc2ccc(N(C)C)cc2)n1	1.8µM	3.2µM	11µM	8.9µM	·
c1coc(CN2CCN(C(c3cccs3)c3nnnn3C3CCCC3)CC2)c1 (stereo unspecified)	50µM	?	?	–	–
Cc1ccc(NC(=O)COC(=O)/C=C/c2ccc(Br)o2)cc1S(=O)(=O)N(C)C	?	?	–	–	–
Cc1ccc(CCNC(=O)c2cnc3c(C)cccn3c2=O)cc1	–	–	–	–	·
CCOCCCNC(=O)C1CCN(c2cc(C)nc3c(-c4ccc(Cl)cc4)c(C)nn23)CC1	–	–	–	–	·
CCOc1cc(C2Nc3ccccc3C(=O)N2Cc2ccco2)ccc1O (stereo unspecified)	·	·	–	–	·
CCOc1ccc(CN2CCN(Cc3[nH]c4ccccc4c3C)CC2CCO)cc1 (stereo unspecified)	–[12.7 µM]	?	?	–	–
CCc1noc(C)c1C(=O)N1CCN(S(=O)(=O)c2c(C)c(C)cc(C)c2C)CC1	–	–	–	–	–
